This is a sample that favours compounds with a hit; in the whole collection about 20% have one here.
Pf growth 48h = inhibits P. falciparum growth in the first generation, 48 h | P. falciparum luciferase growth in erythrocytes, 48 h | Potency, µM (highest dose often 28.7 µM), inactives show at the top dose activity change, negative = inhibition, most hits filed as inhibitors | 5.9% of 310,000 active | AID 504832; also: potency is read from the fitted curve at half-maximal effect; % is scaled to controls: 0 for no effect and ±100 for the full control effect
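First compound was added to culture medium, then infected red cells at 0.1% parasitemia and 2% hematocrit (final). After incubation at 37 C under 5% CO2, luciferase detection reagent was dispensed and light output recorded.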
Pf growth 96h = P. falciparum growth inhibition at 96 hours; 6.9% of 320,000 active; P. falciparum luciferase reporter growth, 96 h; Potency, µM (doses to about 28.7 µM), for the others: at the highest dose activity change, negative = inhibition, hits mostly inhibitors; AID 504834; also: potency is read from the fitted curve at half-maximal effect; % is scaled to controls: 0 for no effect and ±100 for the full control effect
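Parasite growth measured via integrated firefly luciferase reporter in P. falciparum. Infected erythrocytes at 2% hematocrit, 0.05% parasitemia final were treated 96 hours at 37 C under 5% CO2, and luminescence was read.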
CHX counter = counter-screen for Shiga toxin inhibitors: cycloheximide protein synthesis inhibition; AID 2314; 12% of 300,000 active; max response, %; cell reporter, cycloheximide protein synthesis inhibition counterscreen; in the data active = max response mostly above about 13%, no sharp cut-off; inactive = mostly below about 14%; also: read at 38.3 µM for the half of the compounds with a filed dose; 0% is about no effect
Shiga inhibitor = Shiga toxin inhibition; 9.2% of 290,000 active; inhibition, % at 38.7 µM; Vero cells, Shiga toxin protein synthesis inhibition reporter; in the data active = inhibition mostly above about 28%, no sharp cut-off; inactive = mostly below about 43%; also: 0% is about no effect
HCMV antiviral = human cytomegalovirus inhibition | AID 1259415 | HFF cells, HCMV-luciferase reporter, 72 h; stronger effect = lower value | 4.5% of 410,000 active | activity change, negative = inhibition, % at 57.5 µM; in the data active = activity change below about -60%; inconclusive = no clear call, values can overlap the other calls; inactive = above about -39%; also: % is scaled to controls: 0 for no effect and ±100 for the full control effect
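Human foreskin fibroblasts infected with luciferase-reporter HCMV at MOI 1 PFU/cell, compounds at two doses. Luciferase measured 72 h post infection; normalized to buffer-only basal and Salinomycin (10uM) controls.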
Numbers without * were called inactive; u = inconclusive; x = no result shown; [ ] = another dose, or the depositor's remark. Unless noted, calls follow the shape of the dose curve; as a rule, active = well fitted inhibition curve with a large enough effect; inconclusive = small, poorly fitted or top-dose-only effect, or another doubt; inactive = no such curve, though single readings can be large or run the other way.

SMILES	Pf growth 48h	Pf growth 96h	CHX counter	Shiga inhibitor	HCMV antiviral
O=S(=O)(CCN1CCOCC1)c1ccc(Cl)cc1	x	x	x	x	17
COc1ccc(CN2C(=O)c3ccccc3C(/C=N\OCc3ccc(F)cc3)C2=O)cc1 (stereo unspecified)	u	u	-1	10	-91*
COc1ccccc1CCNC(=O)C(=O)NCC(c1cccs1)S(=O)(=O)c1ccc(C)cc1 (stereo unspecified)	x	x	x	x	-26
COCc1cc([C@@H]2C[C@H]3CN(c4ccccc4)C(=O)[C@]34CCCN24)ccc1OC	10µM*	u	2	3	-94*
CCC1CN(S(=O)(=O)c2ccc3c(c2)NC(=O)CC(=O)N3)c2cc(Cl)ccc2O1 (stereo unspecified)	2.1µM*	u	-3	-1	u
CCC12CN3CC(C)(CN(C1)C3c1c[nH]c3ccccc13)C2=O (stereo unspecified)	x	x	x	x	-3
O=C(Cc1ccc2ccccc2c1)Nc1ccccc1Br	u	3.3µM*	1	5	21
O=C(CSc1nnc(-c2c[nH]c3ccccc23)o1)c1ccc(-c2ccccc2)cc1	22%	0%	7	3	u
Cc1ccc(S(=O)(=O)N2CCC(C(=O)Nc3ccc(N4CCOCC4)cc3)CC2)cc1C	4.1µM*	u	x	x	-13
Cc1ccc(C(=O)Nc2ccc3c(c2)OCCO3)c(C)c1	203%	-4%	-3	-9	u
COc1ccccc1OCCn1cc(C#N)c2ccccc21	u	254%	-2	4	u
CCOC(=O)[C@]12CCCC=C1N(CCC1=CCCCC1)C(=O)[C@H](CC(=O)NCCCN1CCCC1=O)C2	x	x	x	x	-12
Cn1ccc2c(N3c4ccccc4CCc4ccccc43)cc3c(c21)C1CCC3O1 (stereo unspecified)	x	x	x	x	21
CCOC(=O)/C=C/c1ccccc1S(=O)(=O)NC(C)(C)C	x	x	x	x	-21
O=C(c1cc(-c2cccs2)nc2ccccc12)N1CCN(S(=O)(=O)c2cccc(F)c2)CC1	u	x	32*	30*	-21
CCOC(=O)C1=NNC(C(=O)c2ccccc2)C1c1ccc(C)cc1 (stereo unspecified)	1.7µM*	2.1µM*	13	9	-28
Cc1ccc2c(ccc[n+]2CC(=O)c2ccccc2)c1	15µM*	-5%	-2	-7	63
O=C(O)c1ccc(CSc2nc3ccccc3o2)cc1	31%	u	-3	26	41
C#CCOCCOCCOCCNc1nc(N2CCN(C(=O)CCCCCCCCCCNC(=O)[C@H](CO)n3cc(CCCSC)nn3)CC2)nc(N2CCN(C(=O)CCCCCCCCCCNC(=O)[C@H](CCCN=C(N)N)n3cc(C[C@@H](C)CC)nn3)CC2)n1	1.5µM*	5.2µM*	x	x	x
N#C/C(=C\c1ccncc1)c1nc2ccccc2o1	13%	4%	29*	46	178
COc1ccc(/C=N/NC(=S)Nc2ccccc2)cc1COc1cccc(C)c1C	-5%	u	8	31*	-17
CN1CCC(C)(C(=O)Nc2cccc(Oc3ccccc3)c2)C1 (stereo unspecified)	x	x	x	x	-3
O=C(Nc1cccc(C(F)(F)F)c1)c1ccc(F)c(S(=O)(=O)N2CCc3ccccc3C2)c1	x	x	x	x	31
COc1ccc(S(=O)(=O)N2CCN(CC(=O)c3ccc(O)c(O)c3)CC2)cc1	-3%	15µM*	-1	-8	-35
Cc1ccc(CSCCNC(=O)c2ccc(C)cc2)cc1	13µM*	0%	-1	-7	-8
SMILES	Pf growth 48h	Pf growth 96h	CHX counter	Shiga inhibitor	HCMV antiviral
O=C(Nc1nnc([C@@H]2C[C@H](O)[C@@H](CO)O2)s1)Nc1ccc(F)cc1F	x	x	x	x	-2
CCOc1ccc2nc(NC3=NC(C)(C)C=C(C)N3)nc(C)c2c1	x	u	-3	-12	4
Cc1ccc(CN2CC(=O)N3[C@H]4c5cc(C)ccc5OC[C@@H]4[C@H](c4ccccc4)[C@]3(C)C2=O)cc1	5.9µM*	96%	x	x	18
Cc1ccccc1C(=O)N(Cc1sccc1C)C1CCS(=O)(=O)C1 (stereo unspecified)	x	x	x	x	5
CCCN1[C@@H]2c3cccc(=O)n3C[C@H]1[C@H](CO)[C@H]2C(=O)OC	x	x	x	x	-1
CCOC(=O)c1ccc(NC(=O)Cn2nnc3ccccc32)cc1	100%	25%	32*	92*	11
Cc1ccc2onc(CC(=O)N3CCN(c4ccc(F)cc4)CC3)c2c1	x	x	x	x	-13
O=c1c2cc(-c3ccccc3)sc2nc2n1CCC2	146%	182%	47*	103*	112
COc1ccc(/C=C/C(=O)Nc2ccccc2C(=O)NCC(c2ccc(OC)cc2)N(C)C)cc1 (stereo unspecified)	u	u	10	39*	-6

Bioassay records from PubChem BioAssay.
